# Measurements from article PMC7862700, “An all-to-all approach to the identification of sequence-specific readers for epigenetic DNA modifications on cytosine”.
# Experiments:
# Assay in all cases: DAPPL (digital affinity profiling via proximity ligation, sequencing); 10 mM Tris-HCl pH 7.5, 50 mM NaCl, 1 mM DTT, 4% glycerol, room temperature, 30 min; GST-TFs on glutathione beads, 16-mer random dsDNA library, 0.1% formaldehyde crosslink after washing; high values mean tight binding
# Conditions in all cases: protein: recombinant; tags: N-terminal GST; dsDNA, one strand shown
# FLI1 = target: T1, FLI1 (Homo sapiens, UniProt Q01543 1-452)
# T1 sequence: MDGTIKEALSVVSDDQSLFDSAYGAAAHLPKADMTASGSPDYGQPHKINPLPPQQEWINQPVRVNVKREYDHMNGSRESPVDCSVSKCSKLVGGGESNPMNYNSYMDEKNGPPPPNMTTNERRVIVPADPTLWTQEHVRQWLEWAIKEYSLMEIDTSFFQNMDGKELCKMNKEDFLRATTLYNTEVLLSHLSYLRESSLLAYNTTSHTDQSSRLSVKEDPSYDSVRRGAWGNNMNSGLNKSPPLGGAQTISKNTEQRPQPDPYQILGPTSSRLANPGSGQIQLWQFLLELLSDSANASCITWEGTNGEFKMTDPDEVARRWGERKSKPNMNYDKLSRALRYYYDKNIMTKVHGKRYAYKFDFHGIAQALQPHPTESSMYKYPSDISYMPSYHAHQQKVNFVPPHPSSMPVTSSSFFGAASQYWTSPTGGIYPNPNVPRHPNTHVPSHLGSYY
# Procedure, shortened: (§1)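 After expression in yeast as GST fusions, human transcription factors were bound to glutathione beads, DNA-barcoded and mixed with a tag-only sample. The pools were incubated with 200 nmole of a 16-mer random double-stranded DNA library in Tris/NaCl/DTT/glycerol buffer (30 min, room temperature), washed and crosslinked with 0.1% formaldehyde. Proximity ligation with BsaI/T4 ligase ran for 1 h at 37 °C, before PCR amplification and sequencing on an Illumina NextSeq500. Binding signal is a hexamer's read frequency for a factor divided by its frequency for the tag-only sample.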
# ELK1 = target: T2, ELK1 (Homo sapiens, UniProt P19419 1-428)
# T2 sequence: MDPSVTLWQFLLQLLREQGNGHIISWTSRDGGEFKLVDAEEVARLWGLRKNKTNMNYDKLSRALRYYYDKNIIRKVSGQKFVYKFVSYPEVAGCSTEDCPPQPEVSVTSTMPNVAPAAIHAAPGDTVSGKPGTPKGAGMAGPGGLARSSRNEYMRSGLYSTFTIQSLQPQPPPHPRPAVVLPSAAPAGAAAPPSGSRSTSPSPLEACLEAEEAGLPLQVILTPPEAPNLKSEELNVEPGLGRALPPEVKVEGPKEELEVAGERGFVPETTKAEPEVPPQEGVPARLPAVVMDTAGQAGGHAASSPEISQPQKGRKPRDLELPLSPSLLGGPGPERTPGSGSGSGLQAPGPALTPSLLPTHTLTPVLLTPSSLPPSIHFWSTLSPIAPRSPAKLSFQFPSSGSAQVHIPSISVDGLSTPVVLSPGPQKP
# Procedure, shortened: as §1
# GABPA = target: T3, GABPA (Homo sapiens, UniProt Q06546 1-454)
# T3 sequence: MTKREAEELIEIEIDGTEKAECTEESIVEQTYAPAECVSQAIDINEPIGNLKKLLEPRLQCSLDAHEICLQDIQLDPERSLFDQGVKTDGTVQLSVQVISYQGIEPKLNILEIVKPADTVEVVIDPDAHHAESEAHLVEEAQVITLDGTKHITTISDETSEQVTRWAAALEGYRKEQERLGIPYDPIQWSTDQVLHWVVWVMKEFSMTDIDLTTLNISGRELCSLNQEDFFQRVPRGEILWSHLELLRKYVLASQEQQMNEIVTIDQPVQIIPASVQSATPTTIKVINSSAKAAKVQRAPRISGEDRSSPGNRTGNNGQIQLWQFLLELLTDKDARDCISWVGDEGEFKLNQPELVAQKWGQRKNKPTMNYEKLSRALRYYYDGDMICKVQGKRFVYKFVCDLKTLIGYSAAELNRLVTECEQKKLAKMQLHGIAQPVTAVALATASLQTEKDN
# Procedure, shortened: as §1
# ERG = target: T4, ERG (Homo sapiens, UniProt P11308 1-479)
# T4 sequence: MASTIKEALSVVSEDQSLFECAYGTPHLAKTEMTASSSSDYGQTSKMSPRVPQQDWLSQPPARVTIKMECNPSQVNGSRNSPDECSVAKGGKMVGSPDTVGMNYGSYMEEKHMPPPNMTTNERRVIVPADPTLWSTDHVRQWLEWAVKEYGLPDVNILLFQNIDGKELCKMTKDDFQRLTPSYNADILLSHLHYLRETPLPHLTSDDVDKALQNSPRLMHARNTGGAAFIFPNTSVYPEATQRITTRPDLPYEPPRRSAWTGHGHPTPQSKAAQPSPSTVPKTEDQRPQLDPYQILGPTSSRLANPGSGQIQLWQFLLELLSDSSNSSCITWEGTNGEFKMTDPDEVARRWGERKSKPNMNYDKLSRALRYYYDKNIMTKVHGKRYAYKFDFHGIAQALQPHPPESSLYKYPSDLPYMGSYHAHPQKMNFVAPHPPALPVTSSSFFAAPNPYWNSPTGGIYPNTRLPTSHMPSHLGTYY
# Procedure, shortened: as §1
# EHF = target: T5, EHF (Homo sapiens, UniProt Q9NZC4 1-300)
# T5 sequence: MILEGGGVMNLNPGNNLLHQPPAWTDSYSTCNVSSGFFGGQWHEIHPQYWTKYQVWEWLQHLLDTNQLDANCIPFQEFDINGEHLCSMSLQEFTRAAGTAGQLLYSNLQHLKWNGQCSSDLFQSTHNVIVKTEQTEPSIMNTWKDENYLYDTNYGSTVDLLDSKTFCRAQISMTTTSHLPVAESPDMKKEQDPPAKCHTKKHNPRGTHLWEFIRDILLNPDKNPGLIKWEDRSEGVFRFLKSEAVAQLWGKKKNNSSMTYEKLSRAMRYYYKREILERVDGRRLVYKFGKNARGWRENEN
# Procedure, shortened: as §1
# SPI1 = SPI1 (Homo sapiens, UniProt P17947 1-270)
# Procedure, shortened: as §1
# SPIB = SPIB (Homo sapiens, UniProt Q01892 1-262)
# Chain of SPIB (Q01892 whole entry): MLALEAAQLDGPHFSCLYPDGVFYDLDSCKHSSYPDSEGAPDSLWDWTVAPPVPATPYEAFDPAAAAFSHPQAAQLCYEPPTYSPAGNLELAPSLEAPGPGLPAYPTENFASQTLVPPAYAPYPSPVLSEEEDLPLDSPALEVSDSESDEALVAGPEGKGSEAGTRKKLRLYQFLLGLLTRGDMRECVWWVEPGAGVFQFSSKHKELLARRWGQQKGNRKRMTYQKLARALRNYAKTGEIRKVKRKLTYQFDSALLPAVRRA
# Procedure, shortened: as §1
# ELK3 = target: T6, ELK3 (Homo sapiens, UniProt P41970 1-407)
# T6 sequence: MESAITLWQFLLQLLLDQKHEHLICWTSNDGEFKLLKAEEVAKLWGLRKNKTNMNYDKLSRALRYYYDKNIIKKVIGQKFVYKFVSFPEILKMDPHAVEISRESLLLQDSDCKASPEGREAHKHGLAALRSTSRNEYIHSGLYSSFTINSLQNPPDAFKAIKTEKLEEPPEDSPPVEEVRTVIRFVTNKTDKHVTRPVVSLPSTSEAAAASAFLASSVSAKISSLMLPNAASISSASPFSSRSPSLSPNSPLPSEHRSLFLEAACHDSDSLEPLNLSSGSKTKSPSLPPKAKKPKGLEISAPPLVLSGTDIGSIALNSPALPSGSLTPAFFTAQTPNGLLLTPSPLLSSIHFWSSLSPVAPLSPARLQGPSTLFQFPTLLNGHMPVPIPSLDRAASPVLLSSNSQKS
# Procedure, shortened: as §1
# ETV5 = ETV5 (Homo sapiens, UniProt P41161 1-510)
# Chain of ETV5 (P41161 whole entry): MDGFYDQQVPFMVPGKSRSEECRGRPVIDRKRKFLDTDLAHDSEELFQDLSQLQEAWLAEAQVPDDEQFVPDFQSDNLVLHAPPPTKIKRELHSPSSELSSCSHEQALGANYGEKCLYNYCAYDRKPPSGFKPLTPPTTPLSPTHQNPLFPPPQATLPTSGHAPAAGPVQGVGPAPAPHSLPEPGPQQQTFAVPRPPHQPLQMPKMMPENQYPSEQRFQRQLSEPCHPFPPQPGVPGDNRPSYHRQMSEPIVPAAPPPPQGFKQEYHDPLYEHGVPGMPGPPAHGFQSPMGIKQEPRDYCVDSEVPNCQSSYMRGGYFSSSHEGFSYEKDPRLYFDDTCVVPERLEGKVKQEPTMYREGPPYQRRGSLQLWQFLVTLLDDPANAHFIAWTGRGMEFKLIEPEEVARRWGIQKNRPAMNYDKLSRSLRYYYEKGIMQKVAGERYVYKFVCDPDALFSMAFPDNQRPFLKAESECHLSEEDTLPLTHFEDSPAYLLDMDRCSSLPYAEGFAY
# Procedure, shortened: as §1
# SPIC = target: T7, SPIC (Homo sapiens, UniProt Q8N5J4 1-248)
# T7 sequence: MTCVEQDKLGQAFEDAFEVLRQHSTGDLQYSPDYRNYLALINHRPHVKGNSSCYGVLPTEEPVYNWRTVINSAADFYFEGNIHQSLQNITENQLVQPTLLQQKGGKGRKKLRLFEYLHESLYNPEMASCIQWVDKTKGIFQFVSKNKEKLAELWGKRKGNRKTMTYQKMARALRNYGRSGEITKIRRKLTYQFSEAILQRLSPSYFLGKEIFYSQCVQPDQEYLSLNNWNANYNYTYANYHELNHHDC
# Procedure, shortened: as §1
# ELF4 = ELF4 (Homo sapiens, UniProt Q99607 1-663)
# Chain of ELF4 (Q99607 whole entry): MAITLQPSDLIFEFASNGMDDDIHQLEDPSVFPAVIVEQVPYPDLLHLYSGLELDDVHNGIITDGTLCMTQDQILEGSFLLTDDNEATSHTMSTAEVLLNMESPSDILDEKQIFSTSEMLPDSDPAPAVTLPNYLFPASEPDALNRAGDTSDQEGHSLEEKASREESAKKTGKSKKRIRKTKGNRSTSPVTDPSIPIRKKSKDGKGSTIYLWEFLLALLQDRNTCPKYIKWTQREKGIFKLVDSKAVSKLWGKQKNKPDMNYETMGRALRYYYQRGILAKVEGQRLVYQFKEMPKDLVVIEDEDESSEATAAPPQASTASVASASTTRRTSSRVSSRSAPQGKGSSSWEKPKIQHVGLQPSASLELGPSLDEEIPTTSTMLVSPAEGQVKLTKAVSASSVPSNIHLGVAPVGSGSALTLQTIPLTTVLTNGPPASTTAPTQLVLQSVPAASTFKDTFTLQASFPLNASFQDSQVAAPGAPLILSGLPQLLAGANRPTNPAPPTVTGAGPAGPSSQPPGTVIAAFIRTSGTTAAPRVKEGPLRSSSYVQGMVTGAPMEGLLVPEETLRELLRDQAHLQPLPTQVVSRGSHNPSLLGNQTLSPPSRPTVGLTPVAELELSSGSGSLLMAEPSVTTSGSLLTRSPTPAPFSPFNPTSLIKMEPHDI
# Procedure, shortened: as §1
# ETV1 = ETV1 (Homo sapiens, UniProt P50549 1-477)
# Chain of ETV1 (P50549 whole entry): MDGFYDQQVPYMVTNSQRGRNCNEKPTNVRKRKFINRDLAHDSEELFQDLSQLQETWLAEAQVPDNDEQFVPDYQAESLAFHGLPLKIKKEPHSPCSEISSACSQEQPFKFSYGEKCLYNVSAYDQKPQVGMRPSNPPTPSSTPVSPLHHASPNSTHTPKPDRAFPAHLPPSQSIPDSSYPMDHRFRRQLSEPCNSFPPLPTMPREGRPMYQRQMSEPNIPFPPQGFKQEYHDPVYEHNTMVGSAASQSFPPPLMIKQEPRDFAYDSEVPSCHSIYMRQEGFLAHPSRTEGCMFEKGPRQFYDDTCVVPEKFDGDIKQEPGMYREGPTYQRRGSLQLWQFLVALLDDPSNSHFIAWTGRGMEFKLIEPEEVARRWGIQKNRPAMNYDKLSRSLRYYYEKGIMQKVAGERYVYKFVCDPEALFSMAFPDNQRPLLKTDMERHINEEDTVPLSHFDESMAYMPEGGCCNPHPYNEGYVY
# Procedure, shortened: as §1
# ERF = target: T8, ERF (Homo sapiens, UniProt P50548 1-548)
# T8 sequence: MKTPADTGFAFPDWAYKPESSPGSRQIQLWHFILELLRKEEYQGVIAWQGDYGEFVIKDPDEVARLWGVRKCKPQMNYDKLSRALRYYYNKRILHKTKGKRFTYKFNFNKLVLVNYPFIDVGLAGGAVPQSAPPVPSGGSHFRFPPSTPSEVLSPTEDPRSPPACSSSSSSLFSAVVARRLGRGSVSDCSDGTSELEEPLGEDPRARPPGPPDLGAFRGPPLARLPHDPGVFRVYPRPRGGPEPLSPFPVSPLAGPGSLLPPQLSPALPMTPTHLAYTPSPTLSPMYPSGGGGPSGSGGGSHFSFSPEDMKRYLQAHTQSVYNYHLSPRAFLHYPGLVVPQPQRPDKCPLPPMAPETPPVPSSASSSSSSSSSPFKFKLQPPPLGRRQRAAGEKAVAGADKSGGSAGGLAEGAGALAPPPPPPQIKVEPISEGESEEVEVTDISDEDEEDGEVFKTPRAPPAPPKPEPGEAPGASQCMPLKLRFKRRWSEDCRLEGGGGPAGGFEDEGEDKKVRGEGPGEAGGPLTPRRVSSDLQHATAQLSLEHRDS
# Procedure, shortened: as §1
# ETV3L = target: T9, ETV3L (Homo sapiens, UniProt Q6ZN32 1-361)
# T9 sequence: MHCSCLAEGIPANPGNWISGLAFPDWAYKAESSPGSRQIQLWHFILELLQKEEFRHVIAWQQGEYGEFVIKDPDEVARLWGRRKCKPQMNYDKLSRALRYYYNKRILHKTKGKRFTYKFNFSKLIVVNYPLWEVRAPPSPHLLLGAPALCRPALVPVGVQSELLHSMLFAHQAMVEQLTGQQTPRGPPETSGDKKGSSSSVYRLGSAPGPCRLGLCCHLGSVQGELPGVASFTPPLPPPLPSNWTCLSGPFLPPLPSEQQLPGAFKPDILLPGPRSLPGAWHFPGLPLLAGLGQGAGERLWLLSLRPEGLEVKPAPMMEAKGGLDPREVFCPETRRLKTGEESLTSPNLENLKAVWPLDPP
# Procedure, shortened: as §1
# SPDEF = target: T10, SPDEF (Homo sapiens, UniProt O95238 1-335)
# T10 sequence: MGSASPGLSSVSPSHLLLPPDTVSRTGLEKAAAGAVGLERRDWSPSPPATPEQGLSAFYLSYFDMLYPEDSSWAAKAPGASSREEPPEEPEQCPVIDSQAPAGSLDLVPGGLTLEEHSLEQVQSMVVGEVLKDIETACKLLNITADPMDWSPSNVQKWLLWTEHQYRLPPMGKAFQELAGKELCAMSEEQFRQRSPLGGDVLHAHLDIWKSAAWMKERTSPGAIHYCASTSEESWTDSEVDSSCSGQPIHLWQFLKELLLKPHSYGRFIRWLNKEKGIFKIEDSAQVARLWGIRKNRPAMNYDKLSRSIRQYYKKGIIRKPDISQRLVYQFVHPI
# Procedure, shortened: as §1
# ETV3 = target: T11, ETV3 (Homo sapiens, UniProt P41162-2 1-143)
# T11 sequence: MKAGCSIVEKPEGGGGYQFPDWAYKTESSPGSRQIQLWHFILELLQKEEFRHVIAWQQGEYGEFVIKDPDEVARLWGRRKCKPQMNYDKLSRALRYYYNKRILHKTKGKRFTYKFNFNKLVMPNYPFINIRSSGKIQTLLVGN
# Procedure, shortened: as §1
# ETV6 = ETV6 (Homo sapiens, UniProt P41212 1-452)
# Chain of ETV6 (P41212 whole entry): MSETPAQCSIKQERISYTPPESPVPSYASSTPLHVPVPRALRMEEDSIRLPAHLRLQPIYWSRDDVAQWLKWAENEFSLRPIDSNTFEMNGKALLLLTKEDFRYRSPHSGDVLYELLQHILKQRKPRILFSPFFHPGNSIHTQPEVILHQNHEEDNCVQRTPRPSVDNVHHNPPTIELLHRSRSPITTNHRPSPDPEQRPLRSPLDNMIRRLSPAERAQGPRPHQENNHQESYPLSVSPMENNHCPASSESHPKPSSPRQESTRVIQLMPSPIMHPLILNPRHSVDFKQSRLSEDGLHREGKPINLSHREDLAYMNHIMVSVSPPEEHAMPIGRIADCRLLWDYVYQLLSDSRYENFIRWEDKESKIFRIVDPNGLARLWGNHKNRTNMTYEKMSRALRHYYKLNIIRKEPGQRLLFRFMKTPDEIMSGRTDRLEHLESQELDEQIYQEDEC
# Procedure, shortened: as §1
sequence,measurement,setting,value
ATAAGG,binding signal,FLI1,"1.07 fold enrichment (6-mer frequency, TF over GST control)"
same,binding signal,ELK1,"1.01 fold enrichment (6-mer frequency, TF over GST control)"
same,binding signal,GABPA,"1.02 fold enrichment (6-mer frequency, TF over GST control)"
same,binding signal,ERG,"1.07 fold enrichment (6-mer frequency, TF over GST control)"
same,binding signal,EHF,"1.05 fold enrichment (6-mer frequency, TF over GST control)"
same,binding signal,SPI1,"1.05 fold enrichment (6-mer frequency, TF over GST control)"
same,binding signal,SPIB,"1.01 fold enrichment (6-mer frequency, TF over GST control)"
same,binding signal,ELK3,"1.19 fold enrichment (6-mer frequency, TF over GST control)"
same,binding signal,ETV5,"1.04 fold enrichment (6-mer frequency, TF over GST control)"
same,binding signal,SPIC,"1.12 fold enrichment (6-mer frequency, TF over GST control)"
same,binding signal,ELF4,"1.06 fold enrichment (6-mer frequency, TF over GST control)"
same,binding signal,ETV1,"1.03 fold enrichment (6-mer frequency, TF over GST control)"
same,binding signal,ERF,"1.05 fold enrichment (6-mer frequency, TF over GST control)"
same,binding signal,ETV3L,"1.01 fold enrichment (6-mer frequency, TF over GST control)"
same,binding signal,SPDEF,"1.05 fold enrichment (6-mer frequency, TF over GST control)"
same,binding signal,ETV3,"1.05 fold enrichment (6-mer frequency, TF over GST control)"
same,binding signal,ETV6,"1.07 fold enrichment (6-mer frequency, TF over GST control)"
